Inconclusive results are not listed. Entries that show only a call come without a potency. A structure can be active in one record and inactive in another. Calls of active or inactive are those of the source. Calls follow the shape of the dose curve; as a rule, active = well fitted activation curve with a large enough effect in the repeat runs; inconclusive = weak or mixed curves; inactive = flat fitted curve, though single readings scatter.
test: Caspase-3/7 induction in HepG2 cells by small molecules, qHTS assay (AID 1346978); details: HepG2 caspase-3/7 activation, Caspase-Glo luminescence, 17 h; series mostly up to 92.4 µM; also: nearly all actives have a fitted effect of over 15% in size
From the text: National Center for Advancing Translational Sciences [NCATS] NIH Chemical Genomics Center [NCGC] U.S. Environmental Protection Agency [EPA] National Institutes of Environmental Health Sciences [NIEHS] National Toxicology Program [NTP] Assay overview: Apoptosis is a process of programmed cell death and plays a central role in the development of multicellular organisms. It is a highly regulated process and induces cell death by activating caspases, which are the members of cysteine aspartic acid-specific protease (caspase) family. Caspases involved in apoptosis are classified by their mechanism of action as initiator caspases (caspase-2, -8, -9 and -10) and executioner caspases (caspase-3, -6, and -7). Inhibition of apoptosis results in number of cancers, autoimmune diseases, inflammatory diseases and viral infection. To identify small molecule compounds that induce apoptosis, a homogeneous, luminescent Caspase-Glo 3/7 assay was used. Wild type HepG2 cells were used to screen Tox21 libraries for identifying caspase-3/7 activity inducers.
Assay Protocol Summary: HepG2 cells were dispensed at 2,000 per well in 5uL of culture medium into white solid bottom 1536-well plates (Corning Life Sciences, Corning, NY) using a Multidrop Combi (Thermo Scientific, Waltham, MA) dispenser. The assay plates were incubated at 37 C and 5% CO2 for 5hr, and then 23nL of compounds dissolved in DMSO and positive control were transferred using a Pintool station (Wako, San Diego, CA). The assay plates were incubated at 37C and 5% CO2 for 17hr. For caspase-3/7 activity read, 4uL of Caspase-Glo 3/7 reagent (Promega Corporation, Madison, WI) was added to each well of the assay plates using Flying Reagent Dispenser (FRD, Aurora Discovery, San Diego, CA) and incubated the assay plates at room temperature for 30min. The luminescence signal was quantified using a ViewLux plate reader (Perkin Elmer, Shelton, CT).
Potency is read from the fitted curve at half-maximal effect.

| SMILES | Potency |
| --- | --- |
| NCCOCCO | inactive |
| FC(F)(F)C(Cl)Br (stereo not given) | inactive |
| Oc1c(Cl)ccc(Cl)c1Cl | inactive |
| C[N+](C)(C)CCO | inactive |
| COC(=O)CC(=O)OC | inactive |
| CC(C)[N+](C)(CCOC(=O)C1c2ccccc2Oc2ccccc21)C(C)C | inactive |
| CC1(C)NC(=O)N(c2ccc([N+](=O)[O-])c(C(F)(F)F)c2)C1=O | inactive |
| COc1ccc(-c2coc3cc(O)cc(O)c3c2=O)cc1 | inactive |
| COc1cc([C@H]2Oc3cc([C@H]4Oc5cc(O)cc(O)c5C(=O)[C@@H]4O)ccc3O[C@@H]2CO)ccc1O | inactive |
| NC[C@H](O)c1ccc(O)c(O)c1 | inactive |
| O=C(O)c1ccc(O)cc1 | inactive |
| CC(=O)Nc1ccc2c(c1)Cc1cc(NC(C)=O)ccc1-2 | inactive |
| CCO[Si](CCCNC(N)=O)(OCC)OCC | inactive |
| c1ccc2c(c1)ccc1cc3c(ccc4ccccc43)cc12 | inactive |
| Nc1cc([N+](=O)[O-])ccc1C(=O)O | inactive |
| Nc1ccc2c(O)cc(S(=O)(=O)O)cc2c1 | inactive |
| Cc1ccc(S(=O)(=O)O)cc1C | inactive |
| CC(C)(Oc1ccc(Cl)cc1)C(=O)O | inactive |
| Nc1ccc(O)c(N)c1 | inactive |
| C=C[C@H]1CN2CC[C@H]1C[C@H]2[C@H](O)c1ccnc2ccc(OC)cc12 | inactive |

| SMILES | Potency |
| --- | --- |
| CC(=O)O[C@]1(C(C)=O)CC[C@H]2[C@@H]3C=C(C)C4=CC(=O)CC[C@]4(C)[C@H]3CC[C@@]21C | inactive |
| O=C(O)c1cc(=O)[nH]c(=O)[nH]1 | inactive |
| OCCNCCO | inactive |
| CCCCCCOCCOCCO | inactive |
| CCC/C=C/C=O | inactive |
| Cc1ccc(S(=O)(=O)NCl)cc1 | inactive |
| O=[Se](O)O | inactive |
| CCC(Cc1c(I)cc(I)c(N)c1I)C(=O)O (stereo not given) | inactive |
| CC(C)=CCO | inactive |
| Cc1ccc2c(c1)C(=O)OC2=O | inactive |
| C=C1C[C@H]2[C@@H]3C=C(C)C4=CC(=O)CC[C@]4(C)[C@H]3CC[C@]2(C)[C@@]1(OC(C)=O)C(C)=O | inactive |
| C=CCOC(=O)C(=C)C | inactive |
| O=Cc1ccccc1C=O | 48.6 µM (active) and inactive |
| Nc1cc(Cl)c(N)c(Cl)c1 | inactive |
| c1ccc2c(c1)[nH]c1ccccc12 | inactive |
| OC[C@@H](O)[C@@H](O[C@@H]1O[C@H](CO)[C@H](O)[C@H](O)[C@H]1O)[C@H](O)[C@@H](O)CO | inactive |
| CCCCCCCC/C=C\CCCCCCCC(=O)O | inactive |
| CCCOCCO | inactive |
| NCCN | inactive |
| OC[C@H]1O[C@@H]2O[C@H]3[C@H](O)[C@@H](O)[C@@H](O[C@H]4[C@H](O)[C@@H](O)[C@@H](O[C@H]5[C@H](O)[C@@H](O)[C@@H](O[C@H]6[C@H](O)[C@@H](O)[C@@H](O[C@H]7[C@H](O)[C@@H](O)[C@@H](O[C@H]1[C@H](O)[C@H]2O)O[C@@H]7CO)O[C@@H]6CO)O[C@@H]5CO)O[C@@H]4CO)O[C@@H]3CO | inactive |

From PubChem BioAssay (Tox21)
